An excerpt weighted towards active compounds, which were near 4.2% of everything screened.
CHOP inhibitor = CHOP inhibition in unfolded protein response; CHO-K1 CHOP-promoter luciferase, tunicamycin-induced, 15-18 h; 220,000 compounds, 3.8% hits; AID 2732; inhibition, % at 10 µM;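 active = compounds that reduced the stress-induced luciferase reporter signal by more than about 70% of percent inhibition, limit read from the data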;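 also: 0% = tunicamycin plus vehicle and 100% = wells without tunicamycin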
S1P4 agonist = human S1P4 receptor agonism; S1P4-expressing cell line, agonist reporter assay; activation, % at 4.98 µM; 220,000 compounds, 0.35% hits; AID 1509; in the data active = activation above about 11%;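 also: 0% = DMSO vehicle and 100% = reference agonist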
Target sequence (O95977 whole entry, looked up): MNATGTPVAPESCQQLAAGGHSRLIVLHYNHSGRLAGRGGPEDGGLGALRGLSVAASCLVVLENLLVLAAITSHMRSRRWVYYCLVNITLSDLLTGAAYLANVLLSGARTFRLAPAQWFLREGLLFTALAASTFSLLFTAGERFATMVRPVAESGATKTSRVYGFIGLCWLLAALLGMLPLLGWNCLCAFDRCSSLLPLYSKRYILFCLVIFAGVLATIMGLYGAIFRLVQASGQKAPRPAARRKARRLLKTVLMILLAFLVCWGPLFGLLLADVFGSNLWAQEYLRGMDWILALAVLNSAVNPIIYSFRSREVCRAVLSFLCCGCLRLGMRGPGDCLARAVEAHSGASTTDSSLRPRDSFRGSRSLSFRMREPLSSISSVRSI
Hsp70 act = transcriptional activators of Hsp70 | HeLa Hsp70 promoter luciferase reporter, luminescence; scaled: vehicle 0, proteasome-inhibitor control 100% | activation, % at 10 µM | 200,000 compounds, 0.04% hits | AID 1203;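 active = activation above the mean across all tested compounds plus 3 SD, cutoff set per campaign, cut at about 5.5% in these data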;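 also: 100% = MG132 at 30 µM as the positive control and 0% = DMSO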
S1P4 antag = antagonists of human S1P4 receptor; O95977; S1P4-expressing cells, antagonist mode, reporter read-out; inhibition, % at 4.98 µM; 220,000 compounds, 0.26% hits; in the data active = inhibition above about 29%;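 also: 0% = wells stimulated with agonist and 100% = vehicle wells without agonist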
An asterisk follows results filed as active; · = no result shown.

SMILES	CHOP inhibitor	S1P4 agonist	Hsp70 act	S1P4 antag
Cc1cccc(C)c1NC(=O)CSc1nnc(NC(=O)c2ccccc2C(=O)O)s1	-19	0	·	-28
CN(C)c1ccc(/C=N/NC(=O)Cn2nnc3ccccc32)cc1	25	1	0	1
Cc1cc(O)ccc1NC(=O)c1ccccc1	-18	1	0	-2
CC(C)Cn1cc(C(=O)N2CCOCC2)c2c3ccccc3n(C)c2c1=O	-10	0	0	-10
CC(=O)N1N=C(c2cccs2)CC1c1ccc(C)o1 (stereo unspecified)	23	1	0	-12
O=C(CC1SC(=O)N(Cc2ccccc2)C1=O)Nc1nccs1 (stereo unspecified)	87*	-1	0	-19
COC(=O)c1cc2c(=O)n3ccccc3nc2n(C(C)C)c1=N	·	12*	0	-28
COc1ccc(CCN(C(=O)C(F)(F)F)C(C(=O)NC2CCCCC2)c2ccc(C)s2)cc1 (stereo unspecified)	87*	0	0	5
CN(C)c1ccc(NC(=O)C(=O)NCCOc2ccccc2)cc1	70*	2	0	-2
CCOC(=O)/C(C#N)=C1/C=C(C)NC(c2ccccc2O)=N1	29	-1	0	-15
CCOC(=O)c1c(C)[nH]c(C(=O)OCC(=O)Nc2ccc(OCC)cc2)c1C	20	-2	0	-18
CCc1ccc(OCCCOc2ccc(C=O)cc2)cc1	73*	1	0	-1
O=C(N/N=C/c1cccc(C(F)(F)F)c1)C1CCN(c2ncc(C(F)(F)F)cc2Cl)CC1	83*	-2	0	-11
CC1CCN(S(=O)(=O)c2ccc(Br)s2)CC1	75*	0	0	-9
N#CC1=C(N)SC(N)=C(C#N)C1c1ccnc2ccccc12	-4	2	0	-8
O=c1oc2cc(OCc3ccc([N+](=O)[O-])cc3)ccc2c2c1CCCC2	77*	0	0	-25
Cc1nc([N+](=O)[O-])cn1CC(O)c1ccc(Cl)cc1 (stereo unspecified)	-8	0	·	-10
CCn1c(SCC(=O)N/N=C/c2c[nH]c3ccccc23)nnc1-c1ccc(C)cc1	-8	-1	0	-3
CCOc1ccc(C2C3=C(CCCC3=O)OC(N)=C2[N+](=O)[O-])cc1 (stereo unspecified)	8	-2	·	5
C[C@@H]1C(=O)O[C@H]2[C@H]1CC[C@@]1(C)C(=O)C=C[C@@](C)(O)[C@H]21	-12	·	·	·
Cc1ccc(C)c(N=Cc2cc3c(cc2[N+](=O)[O-])OCO3)c1	81*	2	0	-16
CCc1sc2nc(SCC(=O)Nc3cc(C)on3)n(-c3cccc(OC)c3)c(=O)c2c1C	89*	0	0	-18
CC(C)(C)c1ccc(NC(=O)Nc2ccc3ccccc3n2)cc1	85*	1	·	-6
CCOc1ccc(-n2c(C)cc(C(=O)CCl)c2C)cc1	-427	0	0	9
Cc1ccccc1OCC(=O)Nc1cccc(C(=O)O)c1	89*	0	0	-8
SMILES	CHOP inhibitor	S1P4 agonist	Hsp70 act	S1P4 antag
CCOC(CCc1c(C)nc(NC(C)=O)[nH]c1=O)OCC	-3	1	·	3
Cc1c(CCC(C)C)c(=O)n2c([nH]c3ccccc32)c1C#N	96*	0	0	-5
CC(C)(C)c1csc(NC(=O)c2ccncc2)n1	-3	0	0	-9
COC(=O)c1ccccc1CON1C(=O)C(C)(C)N(OCc2ccccc2C(=O)OC)C(=O)C1(C)C	33	3	0	2
C(=N\Nc1nc2ccccc2[nH]1)/c1ccc2c(c1)OCCO2	19	0	·	-2
c1ccc2sc(N3CCOCC3)nc2c1	15	-1	0	2
CCCCOC(=O)CSc1nnc(N)s1	-5	-2	0	-11
CCCc1ccc(C(=O)Cn2nc(C(=O)O)c3ccccc3c2=O)cc1	86*	1	0	0
CCOc1nc(C)cc(COC)c1C(N)=O	8	2	0	-7
Cc1cc(C)nc(SCC(=O)OCN2C(=O)c3ccccc3C2=O)n1	26	1	0	-16
CC(C)=CCSc1nnc([C@@H](NC(=O)OC(C)(C)C)C(C)C)o1	13	-5	0	11
Cn1c(=O)n(Cc2ccc(F)cc2)c(=O)c2c1nc1n2CCN1Cc1ccco1	8	1	0	-9
CCc1cc2cc3c(cc2nc1SCC(=O)Nc1cc(C)on1)OCO3	95*	-2	0	-14
CCOc1ccc(S(=O)(=O)N(CC(=O)Nc2cc(C)on2)Cc2ccccc2Cl)cc1	73*	-3	0	9
Cc1nn(C(=O)c2ccco2)c(C)c1CN1C(=O)c2ccccc2C1=O	62	-1	0	1
Cn1nnnc1N=N/C(=N/Nc1ccccc1)c1ccccc1	70*	-1	·	5
Cc1cccc(OCC(O)Cn2c(-n3nc(C)cc3C)nc3c2c(=O)[nH]c(=O)n3C)c1 (stereo unspecified)	73*	3	1	-2
CCC(CC)NC(=O)C1CCN(S(=O)(=O)c2cccs2)CC1	11	1	0	0
CC(C)c1ccc(NC(=O)CSC(C)c2nc3ccccc3c(=O)[nH]2)cc1 (stereo unspecified)	45	0	·	-6
CCOc1ccc(OCc2cccc(C(=O)O)c2)cc1	109*	·	·	·
O=C(/C=C\c1ccccc1)Nc1ccc(NC(=O)c2ccco2)cc1	95*	-2	0	-5
CCOCCCNC(=O)c1c[nH]c2cc(OC)ccc2c1=O	-11	-1	0	11
O=c1[nH]c(CSc2ncnc3sccc23)nc2cc(C(F)(F)F)ccc12	89*	0	·	-4
C/C(=N\NC(=O)CNC(=O)C(c1ccccc1)c1ccccc1)c1ccc(C(C)(C)C)cc1	86*	5	0	-18
Cc1c(C(=O)Nc2ccc(F)c(F)c2)oc2ccc(S(=O)(=O)N3CCCCC3)cc12	75*	-3	0	-3
SMILES	CHOP inhibitor	S1P4 agonist	Hsp70 act	S1P4 antag
O=S(=O)(N1CCCCC1)N1CCN(CC(O)COc2ccc3cc(Br)ccc3c2)CC1 (stereo unspecified)	87*	-1	0	0
Cc1ccc(N=Cc2nc(/C=C/c3cccc([N+](=O)[O-])c3)oc2O)cc1	16	-1	0	-1
Cc1sc2nc(CSc3cccc(C(F)(F)F)c3)[nH]c(=O)c2c1C	73*	1	0	-22
O=C1NC(=NCc2ccccc2)S/C1=C\c1ccccc1	5	-1	0	5
Cc1ccc(NC(=O)c2cnccn2)c(OC(F)F)c1	-2	-1	0	-14
CCOc1ccc2c(CC)cc(=O)oc2c1OCC	6	2	0	-14
CCOC(=O)N1CCN(C(=O)c2cnc(Nc3ccccc3OC)c3ccccc23)CC1	-2	-2	0	-42
CNC(=O)CCc1nc(-c2ccc(C(C)(C)C)cc2)no1	94*	1	0	0
Cc1cccc(NC(=O)NNC(=O)c2cc(-c3ccccc3Cl)nc3ccccc23)c1	0	0	0	-5
